Screens as filed in PubChem.
Most compounds without a hit are left out; they make up all but 9.2% or so of the library.
HttQ103 aggreg: mutant huntingtin aggregation inhibition. PC12 HttQ103-GFP aggregates, Acumen cytometry, 40 h. Potency, µM (titrated, usually from 46.1 µM), for inactives: at the highest dose activity change, negative = inhibition, most hits filed as inhibitors. actives 1.1% (n = 220,000); active = well fitted curve in the direction sought with a large enough effect; inconclusive = small, poorly fitted or top-dose-only effect, or another doubt; inactive = no such curve, though single readings can be large; an effect the other way counts as inactive or inconclusive; note: % is set by controls: 0 for no effect and ±100 for the full control effect; nearly all actives have a fitted effect of over 60% in size
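Read-out: GFP aggregate count by laser scanning cytometer (488 nm excitation, 500-530 nm emission, 1–25 µm objects >6 SD above background). Cells: PC12, inducible HTTex1-Q103-GFP, 100 nM tebufenozide; compounds titrated.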
Lamin A splicing: LMNA splicing modulation | Potency, µM (highest dose often 46.1 µM), for the others: top-dose ratio change, negative = inhibition, hits mostly inhibitors | actives 0.01% (n = 200,000) | HeLa LMNA splicing GFP/RFP minigene ratio, 48 h | AID 1487; active = well fitted inhibition curve with a large enough effect in the signal ratio, with a control signal flat, not every such curve was filed as active; inconclusive = small, poorly fitted or top-dose-only effect, or effect the other way, or a change in a side signal; the % refers to the signal ratio; note: % is set by controls: 0 for no effect and ±100 for the full control effect
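S3 HeLa cells stably expressing lamin A-EGFP splicing minigene plus DsRed2, 600 cells/well, 48 h compound exposure at 37C. Laser-scanning cytometry; analysed as GFP (500-530 nm)/RFP (575-640 nm) total intensity ratio; 0.5% DMSO vehicle.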
HTT cytoprotect: cytoprotection in Huntington HTT-Q103 PC12 cell model; actives 0.14% (n = 230,000); PC12 HTT-Q103 induced, cytoprotection, ATP luminescence, 40 h; Potency, µM (series often up to 56.4 µM), without a hit: cytoprotection (ATP increase), most hits filed as activators; AID 1471; active = well fitted curve in the direction sought with a large enough effect; inconclusive = small, poorly fitted or top-dose-only effect, or another doubt; inactive = no such curve, though single readings can be large; an effect the other way counts as inactive or inconclusive; note: % of control where 0% means no effect; nearly all actives have a fitted effect of over 45% in size
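Cells were plated at 1500 per well in phenol red-free DMEM with 5% equine and 5% calf serum. Tebufenozide (100 nM final) and compounds were added, then ATPlite reagent, and luminescence was read.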
KDM4E inh: blocks human JMJD2E demethylase activity; actives 1.6% (n = 230,000); B2RXH2; JMJD2E catalytic domain, FDH-coupled NADH fluorescence (FDH is formaldehyde dehydrogenase); Potency, µM (doses to about 57.1 µM), for inactives: at the top dose activity change, negative = inhibition, most hits filed as inhibitors;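 note: 0% = wells with enzyme and -100% = buffer wells without enzyme; nearly all actives have a fitted effect of over 50% in size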
Target sequence (B2RXH2 1-337 limits assumed): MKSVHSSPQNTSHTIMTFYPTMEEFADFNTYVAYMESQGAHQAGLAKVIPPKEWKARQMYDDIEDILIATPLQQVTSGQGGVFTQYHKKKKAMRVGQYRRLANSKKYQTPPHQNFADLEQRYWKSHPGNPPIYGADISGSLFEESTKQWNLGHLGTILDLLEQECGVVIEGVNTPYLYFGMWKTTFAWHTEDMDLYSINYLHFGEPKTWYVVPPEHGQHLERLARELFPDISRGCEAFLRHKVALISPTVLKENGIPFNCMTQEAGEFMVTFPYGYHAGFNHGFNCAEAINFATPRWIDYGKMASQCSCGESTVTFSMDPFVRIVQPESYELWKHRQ
HPGD inh: blocks human HPGD enzyme activity. P15428. purified HPGD, NADH fluorescence kinetic, PGE2 substrate. Potency, µM, for inactives: at the top dose activity change, negative = inhibition, most hits filed as inhibitors. actives 4.3% (n = 150,000). AID 894; note: % is set by controls: 0 for no effect and ±100 for the full control effect
Target sequence (P15428 whole entry, looked up): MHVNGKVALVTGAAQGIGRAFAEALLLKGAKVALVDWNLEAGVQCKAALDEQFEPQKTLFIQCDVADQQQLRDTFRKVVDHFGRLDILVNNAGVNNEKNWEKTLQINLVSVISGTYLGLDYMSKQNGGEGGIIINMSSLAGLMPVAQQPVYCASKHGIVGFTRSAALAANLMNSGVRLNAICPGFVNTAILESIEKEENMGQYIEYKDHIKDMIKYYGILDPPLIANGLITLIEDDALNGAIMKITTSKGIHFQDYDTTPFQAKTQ
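20 nM HPGD preincubated 15 min at room temperature with compound in 50 mM Tris-HCl pH 8, 0.01% Tween 20. Started with 1 mM NAD+ and 30 uM prostaglandin E2; NADH fluorescence (360/450 nm) read 5 times over 30-s intervals, last minus first.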
ALDH1A1 inh: inhibitors of human aldehyde dehydrogenase 1A1. actives 7.3% (n = 220,000). Purified ALDH1A1, NADH fluorescence, propionaldehyde substrate. Potency, µM (doses to about 75.3 µM), for inactives: at the top dose activity, negative = inhibition, hits mostly inhibitors. AID 1030;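 note: plate controls were no enzyme wells and a reference inhibitor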
* = called active by the depositor; ? = inconclusive; . = no result shown; ! = not confirmed by another sample; [ ] = another dose, or the depositor's remark. Unless noted, calls come from the whole dose curve; as a rule, active = well fitted inhibition curve with a large enough effect (not every such curve was filed as active); inconclusive = small, poorly fitted or top-dose-only effect, or another doubt; inactive = no such curve, though single readings can be large or run the other way. Potency is the fitted concentration of half-maximal effect.

SMILES | HttQ103 aggreg | Lamin A splicing | HTT cytoprotect | KDM4E inh | HPGD inh | ALDH1A1 inh
CNc1nc(-c2ccc(C(=O)N(C)C)cc2)nc2ccccc12 | . | -5% | -170% | . | . | 4%
Cc1ccccc1NC(=S)NCc1ccco1 | 27% | -4% | 13%[10 µM] | 7% | -14% | -7%
CCOC(=O)C(=O)C1=C(N2CCOCC2)/C(=C\c2cccc([N+](=O)[O-])c2)CC1 | 1% | -11% | -18%[1.9 µM] | -2% | 32µM* | 2.2µM*
O=C(Cn1cccc1)NC1CCCCCC1 | 0% | 6% | 11% | 2% | 14µM* | -2%
CC/C(C)=N/Nc1nc(-c2cc3cccc(OC)c3oc2=O)cs1 | 11%[9.22 µM] | . | -8%[10 µM] | -10% | . | ?
CCCOc1ccc2oc(=O)c3c(c2c1)CCCN3C(=O)CN1CCN(c2ncccn2)CC1 | 23% | -1% | 20% | 3% | . | 2.8µM*
N#Cc1ccc(NC(=O)Nc2ccc(Cl)cc2)cc1 | 25µM* | ? | -3%[10 µM] | -2% | -16% | -4%
O=C(CCNNC(=O)c1ccncc1)NCc1ccccc1 | -13% | ? | 32% | 8.9µM*! | -7% | -2%
COc1ccc(C(=O)Nc2nnc(S(=O)(=O)N(CC(C)C)c3ccc(C)cc3)s2)cc1OC | . | -2%[46 µM] | . | . | . | .
CCOc1ccc(NC(=O)C(C)Sc2nc3ncccc3o2)cc1 (stereo not drawn) | . | 18%[46 µM] | . | . | . | .
CCS(=O)(=O)c1ccc2oc(SCC(=O)NC34CC5CC(CC(C5)C3)C4)nc2c1 | 5%[9.22 µM] | -19% | 0% | 0% | -13% | 0%
O=C(C1CCC(CNc2c(N3CCCCC3)c(=O)c2=O)CC1)N1CCN(C2CCCCC2)CC1 (stereo not drawn) | 6%[9.22 µM] | . | 15%[10 µM] | -12% | . | -3%
CSc1cccc(NS(=O)(=O)c2ccc(C(C)=O)cc2)c1 | -18%[9.22 µM] | . | 23%[10 µM] | 6% | . | .
COc1ccc(-n2c(SCC(=O)N3CCc4ccccc43)nc3c([nH]c4ccccc43)c2=O)cc1 | . | 5%[46 µM] | . | . | . | .
CCOC(=O)c1[nH]c2c(c1-c1ccccc1)C(=O)CC(c1ccc(OC)c(OC)c1)C2 (stereo not drawn) | 2% | ? | . | -13% | -2% | 13µM*
Cc1cccc[n+]1C1C(c2ccc([N+](=O)[O-])cc2)C(C#N)=C(C(=C=[N-])C#N)NC1(O)C1CC1 (stereo not drawn) | ? | ? | -94%[10 µM] | 13µM* | . | 4%
O=C(c1ccccc1Oc1ccccc1)N1CCN(c2ccccc2F)CC1 | 4% | -4% | -18% | 8% | -3% | -8%
O=c1c(-c2ccc(O)cc2)coc2cc(O)cc(O)c12 | 2% | ? | -81% | -1% | 25µM* | -8%
Cc1cccc(N2C(=O)CC(Sc3ccccc3C(=O)O)C2=O)c1 (stereo not drawn) | 4% | -10% | 3%[10 µM] | 3% | -12% | 5µM*
C[C@@H](Cc1ccccc1)Nc1ncnc2c1ncn2[C@@H]1O[C@@H](CO)[C@H](O)[C@@H]1O | . | . | 3%[1.9 µM] | . | . | .
CN(CCc1ccccn1)C1CC(=O)N(c2ccc(Cl)cc2)C1=O (stereo not drawn) | 16% | 8% | 4% | 0% | -22% | 25µM*
Cc1cc(CN2CCCCC2)c(O)c(CN2CCCCC2)c1 | . | . | 10%[10 µM] | . | -10% | 0%[13.5 µM]
C/C(=N\OC(=O)Nc1ccccc1)c1cnn(-c2cc(C(F)(F)F)cc(C)n2)c1C | 14%[9.22 µM] | . | 22%[10 µM] | 3% | . | .
Cc1ccccc1OCC(=O)Nc1ccccc1N1CCC(C)CC1 | 3% | -19%[46 µM] | . | 2% | . | -1%
O=C(N[C@@H](Cc1ccccc1)C(=O)O)c1ccccc1 | . | . | -40% | -5% | 1% | 4%
SMILES | HttQ103 aggreg | Lamin A splicing | HTT cytoprotect | KDM4E inh | HPGD inh | ALDH1A1 inh
Cc1ccc(-n2c([O-])nc(-[n+]3ccccc3)c2C=O)cc1 | -5% | -5% | -1% | ? | -15% | 8.9µM*
Cc1ccccc1-n1c(C)cc(/C=N/NC(=O)c2ccncc2)c1C | 32% | 10% | -24% | 4% | -17% | 32µM*
CC(C)(C)C(=O)N1CCN(c2ccc([N+](=O)[O-])c(NCc3cccnc3)c2)CC1 | 7% | 12%[46 µM] | -13%[10 µM] | 1% | . | ?
COc1cc(NC(=S)N(C)C)c(OC)cc1Cl | -7%[9.22 µM] | . | 22%[10 µM] | 3% | . | .
COC(=O)c1sccc1NC(=S)N1CCC(C)CC1 | -8% | 0% | -12% | 0% | -6% | 20µM*
CCC(=O)/C=C1\Sc2ccc(OC)cc2N1CC | ? | 19% | -19%[10 µM] | ? | 28µM* | ?
CC1=C(/C=C/C(C)=C/C=C/C(C)=C\CO)C(C)(C)CCC1 | . | . | 7% | . | . | 25µM*
Cc1ccc(S(=O)(=O)Nc2ncc(C(F)(F)F)cc2Cl)cc1 | -14% | . | -27% | -2% | . | -8%
Cc1cc2occ(CC(=O)NC3CCCc4ccccc43)c2cc1C (stereo not drawn) | 17% | -19% | 4%[10 µM] | -11% | -9% | 2.2µM*
O=C(c1ccccc1)c1coc2c1C(=O)c1ccccc1C2=O | ? | ? | . | 0% | . | 20µM*
FC(F)(F)c1cccc(CNC(=S)Nc2ccccc2)c1 | 22%[9.22 µM] | 12%[9.22 µM] | -37%[1.9 µM] | -3% | . | -5%
COc1cccc(NC(=O)CSc2ncnc3c2cnn3Cc2ccccc2)c1 | 14% | -2% | -57% | 7% | -29% | ?
CC(=O)c1cccc(NC(=O)c2oc(=O)c3ccccc3c2-c2ccccc2)c1 | . | -17%[46 µM] | . | . | . | .
O=C(CCc1ccccc1)NC(c1cccs1)c1cc(Cl)c2cccnc2c1O (stereo not drawn) | -13%[9.22 µM] | . | -59%[10 µM] | 4% | . | ?
c1ccc(CNc2nc(-c3ccoc3)nc3ccccc23)cc1 | . | ? | -36% | . | . | 32µM*
CCCC1CC(=O)OC1(C)C(=O)CSc1n[nH]c(-c2ccccc2)n1 (stereo not drawn) | 5% | -2% | 10% | 2% | -19% | 13µM*
C=CCN=c1scc(-c2ccc3c(c2)NC(=O)CO3)n1/N=C(\C)c1ccccn1 | 5µM* | ? | -53%[10 µM] | -11% | . | 2.8µM*
COc1ccc(OCc2ccc(C(=O)N3CCOCC3)cc2)cc1 | 20% | -16% | 0%[10 µM] | -7% | 7.9µM* | -6%
Cc1ccc(C(=O)NCC(c2ccc3c(c2)OCO3)N2CCN(C)CC2)cc1C (stereo not drawn) | . | 15%[46 µM] | . | . | . | .
